# Source: PubChem BioAssay (NCI)
# Several values for one entry are separate records, joined by “and”; a condition that tells them apart may be missing. Equal entries are not always repeated. The panel holds about 79,000 compounds, 15% with a hit somewhere; the sample as a whole holds those more often. Unmarked numbers belong to inactive results. Activity calls are given as the source filed them. Cut-off read from the data, not from the text of the source: active = growth inhibition above about 70%; inactive = the rest.
# What was measured:
# [1] = NCI Yeast Anticancer Drug Screen. Data for the rad50 strain (AID 155);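 note: 0% = growth of vehicle-only cultures of the same strain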; settings: S. cerevisiae rad50 strain growth inhibition, hits give high values
# In short: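 Relative growth inhibition (compound vs vehicle) was measured in yeast with a defined repair-gene alteration.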
# [2] = NCI Yeast Anticancer Drug Screen. Data for the sgs1 mgt1 strain (AID 161);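 note: 0% = growth of cultures given vehicle only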; settings: S. cerevisiae sgs1 mgt1 strain, hits give high values
# In short: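 Inhibition of yeast growth, normalised to vehicle-treated controls, is reported for a strain bearing genetic alterations in DNA damage repair.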
# [3] = NCI Yeast Anticancer Drug Screen. Data for the cln2 rad14 strain (AID 165);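 note: 0% = growth equal to vehicle treated cultures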; settings: S. cerevisiae cln2 rad14 strain, hits give high values
# In short: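 Test compounds were added to cln2 rad14 yeast cultures; inhibition of growth was then determined by comparison with vehicle treatment.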
# [4] = NCI Yeast Anticancer Drug Screen. Data for the bub3 strain (AID 167); settings: S. cerevisiae bub3 mutant strain, hits give high values
# In short: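 Screening used yeast with an engineered genetic alteration affecting cell cycle control. Compound-exposed cultures were compared with vehicle cultures, and reduced growth was taken as inhibition.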
# [5] = NCI Yeast Anticancer Drug Screen. Data for the mlh1 rad18 strain (AID 175); settings: S. cerevisiae mlh1 rad18 strain growth inhibition, hits give high values
# In short: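 Inhibition values reflect reduced growth of mutant yeast versus vehicle-treated controls following compound exposure; the mutations affect DNA damage repair.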
# [6] = NCI Yeast Anticancer Drug Screen. Data for the mec2-1 strain (AID 157); settings: S. cerevisiae mec2-1 strain, hits give high values
# In short: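 Each compound was tested on mec2-1 yeast, a strain altered in DNA damage repair or cell cycle control. Growth inhibition is reported relative to vehicle.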
# [7] = at 5.0 µM (retest, dose inferred, filed as 0.5)
# [8] = at 50.0 µM (retest, dose inferred, filed as 5.0)
structure (smiles),measurement,setting,value
O=C(N/N=C/c1cc(Br)cc(Br)c1[O-])c1ccccc1O.O=C(N/N=C/c1cc(Br)cc(Br)c1[O-])c1ccccc1O.[Zn+2],growth inhibition,[1]; [7],96% (active)
same,growth inhibition,[1]; [8],98% (active)
same,growth inhibition,[1]; at 50.0 µM,52.5%
same,growth inhibition,[2]; [7],97% (active)
same,growth inhibition,[2]; [8],98% (active)
same,growth inhibition,[2]; at 50.0 µM,85.5% (active)
same,growth inhibition,[3]; [7],94% (active)
same,growth inhibition,[3]; [8],96% (active)
same,growth inhibition,[3]; at 50.0 µM,64.5%
same,growth inhibition,[4]; [7],95% (active)
same,growth inhibition,[4]; [8],96% (active)
same,growth inhibition,[4]; at 50.0 µM,88.1% (active)
same,growth inhibition,[5]; [7],95% (active)
same,growth inhibition,[5]; [8],97% (active)
same,growth inhibition,[5]; at 50.0 µM,83.5% (active)
C=CCc1cc(Cl)ccc1OC(=O)N(C)C,growth inhibition,[1]; [7],5%
same,growth inhibition,[1]; [8],-2%
same,growth inhibition,[1]; at 50.0 µM,-7.75%
same,growth inhibition,[2]; [7],5%
same,growth inhibition,[2]; [8],-2%
same,growth inhibition,[2]; at 50.0 µM,-6.55%
same,growth inhibition,[3]; [7],6%
same,growth inhibition,[3]; [8],-1%
same,growth inhibition,[3]; at 50.0 µM,-19.3%
same,growth inhibition,[4]; [7],0%
same,growth inhibition,[4]; [8],-21%
same,growth inhibition,[4]; at 50.0 µM,-11.8%
same,growth inhibition,[5]; [7],0%
same,growth inhibition,[5]; [8],-1%
same,growth inhibition,[5]; at 50.0 µM,31.8%
COCCOCCOC(=O)CBr,growth inhibition,[1]; [7],-2%
same,growth inhibition,[1]; [8],96% (active)
same,growth inhibition,[1]; at 50.0 µM,86.1% (active)
same,growth inhibition,[6]; [7],-7%
same,growth inhibition,[6]; [8],96% (active)
same,growth inhibition,[6]; at 50.0 µM,82.5% (active)
same,growth inhibition,[3]; [7],1%
same,growth inhibition,[3]; [8],68%
same,growth inhibition,[3]; at 50.0 µM,40.7%
same,growth inhibition,[4]; [7],-3%
same,growth inhibition,[4]; [8],94% (active)
same,growth inhibition,[4]; at 50.0 µM,77.8% (active)
same,growth inhibition,[5]; [7],-3%
same,growth inhibition,[5]; [8],97% (active)
same,growth inhibition,[5]; at 50.0 µM,92.2% (active)
COc1ccc([As](O[As](c2ccc(OC)cc2)c2ccc(OC)cc2)c2ccc(OC)cc2)cc1,growth inhibition,[1]; [7],99% (active)
same,growth inhibition,[1]; [8],99% (active)
same,growth inhibition,[1]; at 50.0 µM,99.2% (active)
same,growth inhibition,[2]; [7],100% (active)
same,growth inhibition,[2]; [8],100% (active)
same,growth inhibition,[2]; at 50.0 µM,99.5% (active)
same,growth inhibition,[3]; [7],99% (active)
same,growth inhibition,[3]; [8],99% (active)
same,growth inhibition,[3]; at 50.0 µM,99.4% (active)
same,growth inhibition,[4]; [7],99% (active)
same,growth inhibition,[4]; [8],99% (active)
same,growth inhibition,[4]; at 50.0 µM,99.4% (active)
same,growth inhibition,[5]; [7],99% (active)
same,growth inhibition,[5]; [8],99% (active)
same,growth inhibition,[5]; at 50.0 µM,99.5% (active)
Cc1nc(N)nc(N)c1CCCOc1ccc(NC(=O)c2cccc(S(=O)(=O)F)c2)cc1,growth inhibition,[1]; at 50.0 µM,33.2%
same,growth inhibition,[6]; at 50.0 µM,25.9%
same,growth inhibition,[2]; at 50.0 µM,15.4%
same,growth inhibition,[3]; at 50.0 µM,19.2%
same,growth inhibition,[4]; at 50.0 µM,-4.45%
same,growth inhibition,[5]; at 50.0 µM,30.4%
CCC1(O)C(=O)OCc2c1cc1n(c2=O)Cc2cc3ccc(C=O)cc3nc2-1 (stereo not drawn),growth inhibition,[1]; at 50.0 µM,39.5%
same,growth inhibition,[6]; at 50.0 µM,19%
same,growth inhibition,[2]; at 50.0 µM,-17.5%
same,growth inhibition,[3]; at 50.0 µM,2.3%
same,growth inhibition,[4]; at 50.0 µM,-24.7%
Cc1[nH]c2cc([N+](=O)[O-])ccc2c1[N+](=O)[O-],growth inhibition,[1]; at 50.0 µM,44.6% and 36.9%
same,growth inhibition,[6]; at 50.0 µM,32.2% and 25.4%
same,growth inhibition,[2]; at 50.0 µM,26% and 38.3%
same,growth inhibition,[3]; at 50.0 µM,24.9% and 9.1%
same,growth inhibition,[4]; at 50.0 µM,-4.65% and -4.55%
same,growth inhibition,[5]; at 50.0 µM,59% and 41.8%
O=P(c1ccccc1)(c1ccccc1)c1ccccc1.O=P(c1ccccc1)(c1ccccc1)c1ccccc1.O=P(c1ccccc1)(c1ccccc1)c1ccccc1.O=P(c1ccccc1)(c1ccccc1)c1ccccc1.[Co+2].[O-][Cl+3]([O-])([O-])O,growth inhibition,[1]; at 50.0 µM,22.7%
same,growth inhibition,[6]; at 50.0 µM,3.45%
same,growth inhibition,[2]; at 50.0 µM,17.9%
same,growth inhibition,[3]; at 50.0 µM,20.9%
same,growth inhibition,[4]; at 50.0 µM,13.8%
same,growth inhibition,[5]; at 50.0 µM,16.3%
Cc1nn(C)pc1P(C)(=S)n1nc(N(C)C)np1 (stereo not drawn),growth inhibition,[1]; at 50.0 µM,-2.65%
same,growth inhibition,[6]; at 50.0 µM,-19.1%
same,growth inhibition,[2]; at 50.0 µM,0.65%
same,growth inhibition,[3]; at 50.0 µM,0.2%
same,growth inhibition,[4]; at 50.0 µM,-7.55%
same,growth inhibition,[5]; at 50.0 µM,-7.75%
CC1=C[C@H]2O[C@@H]3[C@H](O)[C@@H](O)[C@](C)(C2(COC(=O)CCl)CC1)[C@@]31CO1 (stereo partly drawn),growth inhibition,[1]; at 50.0 µM,87% (active)
same,growth inhibition,[6]; at 50.0 µM,89.7% (active)
same,growth inhibition,[2]; at 50.0 µM,87.7% (active)
same,growth inhibition,[3]; at 50.0 µM,90.2% (active)
same,growth inhibition,[4]; at 50.0 µM,88.5% (active)
OC1C2CCCCN2C[C@@H](O)[C@H]1O (stereo partly drawn),growth inhibition,[1]; at 50.0 µM,16.3%
same,growth inhibition,[6]; at 50.0 µM,11.9%
same,growth inhibition,[2]; at 50.0 µM,22.1%
same,growth inhibition,[3]; at 50.0 µM,22.6%
same,growth inhibition,[4]; at 50.0 µM,12%
same,growth inhibition,[5]; at 50.0 µM,-34%
O=C(CBr)c1ccncc1,growth inhibition,[1]; [7],99% (active)
same,growth inhibition,[1]; [8],99% (active)
same,growth inhibition,[6]; [7],100% (active)
same,growth inhibition,[6]; [8],100% (active)
same,growth inhibition,[2]; [7],100% (active)
same,growth inhibition,[2]; [8],99% (active)
same,growth inhibition,[3]; [7],99% (active)
same,growth inhibition,[3]; [8],99% (active)
same,growth inhibition,[4]; [7],100% (active)
same,growth inhibition,[4]; [8],99% (active)
same,growth inhibition,[5]; [7],95% (active)
same,growth inhibition,[5]; [8],98% (active)
O=C(CF)CCl,growth inhibition,[1]; [7],89% (active)
same,growth inhibition,[1]; [8],98% (active)
same,growth inhibition,[6]; [7],25%
same,growth inhibition,[6]; [8],99% (active)
same,growth inhibition,[2]; [7],88% (active)
same,growth inhibition,[2]; [8],65%
same,growth inhibition,[3]; [7],79% (active)
same,growth inhibition,[3]; [8],99% (active)
same,growth inhibition,[4]; [7],32%
same,growth inhibition,[4]; [8],99% (active)
same,growth inhibition,[5]; [7],69%
same,growth inhibition,[5]; [8],98% (active)
CC1CCCN(C(c2ccccc2)C(O)c2ccccc2)C1 (stereo not drawn),growth inhibition,[1]; at 50.0 µM,5.9%
same,growth inhibition,[6]; at 50.0 µM,1.35%
same,growth inhibition,[2]; at 50.0 µM,13.2%
same,growth inhibition,[3]; at 50.0 µM,-19.4%
same,growth inhibition,[4]; at 50.0 µM,46.5%
same,growth inhibition,[5]; at 50.0 µM,7.6%
O=[N+]([O-])c1cccc([N+](=O)[O-])c1Cl,growth inhibition,[1]; [7],58%
same,growth inhibition,[1]; [8],96% (active)
same,growth inhibition,[6]; [7],22%
same,growth inhibition,[6]; [8],96% (active)
same,growth inhibition,[2]; [7],13%
same,growth inhibition,[2]; [8],88% (active)
same,growth inhibition,[3]; [7],8%
same,growth inhibition,[3]; [8],12%
same,growth inhibition,[4]; [7],-12%
same,growth inhibition,[4]; [8],33%
same,growth inhibition,[5]; [7],7%
same,growth inhibition,[5]; [8],46%
CC(C)[C@]12O[C@H]1[C@@H]1O[C@]13[C@]1(O[C@H]1C[C@H]1C4=C(CC[C@@]13C)C(=O)OC4)[C@@H]2O,growth inhibition,[1]; at 50.0 µM,4.6%
same,growth inhibition,[6]; at 50.0 µM,2.9%
same,growth inhibition,[2]; at 50.0 µM,-20.1%
same,growth inhibition,[3]; at 50.0 µM,-5.1%
same,growth inhibition,[4]; at 50.0 µM,-17.2%
COc1ccc2nc3cc(Cl)ccc3c(NCCCN(CCCl)CCCl)c2c1,growth inhibition,[1]; at 50.0 µM,51%
same,growth inhibition,[6]; at 50.0 µM,19.2%
same,growth inhibition,[2]; at 50.0 µM,37.2%
same,growth inhibition,[3]; at 50.0 µM,34.2%
same,growth inhibition,[4]; at 50.0 µM,7.6%
CN(C)c1c2c(=O)n(C)c(=O)n(C)c2nc2cccc[n+]12,growth inhibition,[1]; at 50.0 µM,21.9%
same,growth inhibition,[6]; at 50.0 µM,22.9%
same,growth inhibition,[2]; at 50.0 µM,-5.2%
same,growth inhibition,[3]; at 50.0 µM,2.9%
same,growth inhibition,[4]; at 50.0 µM,5.95%
CCOC(=O)C1C(=O)C(C(=O)OCC)C2c3ccccc3-c3ccccc3C1N2C (stereo not drawn),growth inhibition,[1]; at 50.0 µM,29.8%
same,growth inhibition,[6]; at 50.0 µM,7.25%
same,growth inhibition,[2]; at 50.0 µM,35.2%
same,growth inhibition,[3]; at 50.0 µM,-7.35%
same,growth inhibition,[4]; at 50.0 µM,8.7%
same,growth inhibition,[5]; at 50.0 µM,15.7%
